SMILES strings stand for the structures. ± gives the standard deviation.

The subject of this experiment is OVCAR-3-derived ovarian cancer stem-like cells (spheroids). As to the kind of experiment: cell growth relative to untreated control; higher = more growth (less inhibition). Conditions: 2.29 µM; 96 h. In short, it runs like this:
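Stem-like cells derived from OVCAR-3 spheroids were dissociated with trypsin and seeded at 50,000 cells/mL in stem cell medium in ultra-low attachment 96-well plates, then preincubated for 24 h. Each compound was added at 2.29 uM to 4 replicate wells and left for 96 h at 37°C, 5% CO2. Viability came from TOX8 resazurin fluorescence (ex 560/em 590 nm) read after 4 h. Percent growth was expressed relative to untreated wells, after blank subtraction and removal of outliers by the Grubbs test.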
Take `CCOC(=O)[C@H](CC(C)C)NC(=O)C(Cc1ccc(N(CCCl)CCCl)cc1)NC(C)=O` (stereo partly specified): the cell growth turned out to be 73.3 ± 40%.

The compound `CC(C)OP(=O)(OC(C)C)C(N(C)C)P(=O)(OC(C)C)OC(C)C.[Cl][Sn]([Cl])([Cl])[c]1ccccc1` returned a cell growth of 62.2 ± 17%.

`Cc1cc(N(CC(C)Br)CC(C)Br)ccc1N=Nc1ccccc1C(=O)O` (stereo unspecified) had a cell growth of 64.5 ± 14%.

Take `Cn1c(=O)[nH]c2nncnc2c1=O`: the cell growth turned out to be 92.3 ± 13%.

For the compound `CC(C)c1oc(=O)cc2c1[C@@H](O)[C@H]1OC(=O)[C@@]3(C)[C@@H](O)[C@H]4O[C@H]4[C@@]2(C)[C@@H]13`, the cell growth is 62.6 ± 32%.

On to `C=C1C(=O)O[C@@H]2C[C@@H](C)[C@@H]3C=CC(=O)[C@@]3(C)[C@@H](O)[C@H]12`, for which the cell growth is 14.5 ± 2.5%.

`CC(C)(Br)C(=O)C(Br)Br` gave a cell growth of 88.9 ± 28%.

The compound `C=C1C(C)C2C(Cc3ccccc3)NC(=O)C23C(OC(C)=O)/C=C/C(C)(O)CC(C)C/C=C/C3C1O` (stereo unspecified) yielded a cell growth of 90.3 ± 20%.

`Cc1cc(N(CCOS(C)(=O)=O)CCOS(C)(=O)=O)ccc1C=Nc1ccc(-c2csc(-c3ccccc3)n2)c(Cl)c1` showed a cell growth of 97.7 ± 47%.

`CO[C@H]1Nc2c(ccc(C)c2O)C(=O)N2C=C(/C=C/C(N)=O)C[C@@H]12` had a cell growth of 12.8 ± 2.4%.

Compound `O=C1N[C@H]2[C@H](O)[C@H](O)[C@@H](O)[C@H](O)[C@@H]2c2cc3c(c(O)c21)OCO3` came in with a cell growth of 19.5 ± 2.6%.

`COc1ccc(-c2cc(=O)c3c(OC)c(OC)c(OC)cc3o2)cc1` gave a cell growth of 120 ± 31%.

The compound `COC1=C(C)C(=O)C2=C(C1=O)C(CO)N1C(C#N)C3CC4C(C1C2N1CCOC41)N3C` (stereo unspecified) displayed a cell growth of 14.9 ± 4.6%.

The compound `C[C@H]1CCC/C=C/[C@@H]2C[C@H](O)C[C@H]2[C@H](O)/C=C/C(=O)O1` returned a cell growth of 15 ± 2.5%.

The compound `Cc1ccc(N=Nc2c(O)ccc3ccccc23)cc1` gave a cell growth of 74.1 ± 8.8%.

The compound `CC1=C(N2CC2)C(=O)c2nc3n(c2C1=O)CCC3OC(=O)CCl` (stereo unspecified) gave a cell growth of 65.2 ± 6.7%.

Compound `CC[C@@]1(O)C[C@H](OC2CC(N(C)C)C(O)C(C)O2)c2c(O)c3c(c(O)c2[C@H]1OC1CC(N(C)C)C(O)C(C)O1)C(=O)c1cccc(O)c1C3=O` (stereo partly specified) showed a cell growth of 58.8 ± 56%.

`CC(=O)[O][Sn]([CH2]c1ccccc1)([CH2]c1ccccc1)[CH2]c1ccccc1` displayed a cell growth of 112 ± 25%.

For `COc1cc2c(c3oc4cccc(O)c4c(=O)c13)[C@@H]1C=CO[C@@H]1O2`, the cell growth came to 112 ± 22%.

As to `CC(=O)[O][Hg][c]1c(C)c(C)c(C)c(C)c1C`, the cell growth worked out at 94.5 ± 28%.

`COc1cc([C@@H]2c3cc4c(c(O)c3C[C@H]3COC(=O)[C@@H]32)OCO4)cc(OC)c1O` returned a cell growth of 20.4 ± 5.8%.

Regarding `O=[N+]([O-])c1ccc2c(c1)/C(=N/N=C1c3ccccc3Cc3ccccc31)c1cc([N+](=O)[O-])cc([N+](=O)[O-])c1-2`, the cell growth was 57.1 ± 34%.

As to `CNC(=O)ON(C(C)=O)C(=O)NC`, the cell growth worked out at 114 ± 42%.

`CC(C)C[C@H]1C(=O)N2CCC[C@H]2[C@]2(O)O[C@](NC(=O)[C@@H]3C=C4c5cccc6[nH]c(Br)c(c56)C[C@H]4N(C)C3)(C(C)C)C(=O)N12` showed a cell growth of 90.6 ± 6.8%.

As to `COc1cc(C2c3cc4c(cc3C(O)C3COC(=O)C23)OCO4)cc(OC)c1OC` (stereo unspecified), the cell growth amounted to 31 ± 5.3%.

`COC1CC(CC2CCC(C)C(C(C)C(=O)O)O2)OC2(OC(C)(C3CCC(C)(C4OC(C5OC(O)(CO)C(C)CC5C)CC4C)O3)CC2C)C1C` (stereo unspecified) registered a cell growth of 64.5 ± 48%.

In turn, `C=C(C)C(=O)OC1CCC2(C)C(CCC3C2CCC2(C)C(c4ccc(=O)oc4)CC4OC432)C1` (stereo unspecified) yielded a cell growth of 92.2 ± 18%.

Regarding `CC1Oc2cc3c(-c4c(O)cc(O)c5c(O)c6c(cc45)OC(C)C(C)C6=O)c(O)cc(O)c3c(O)c2C(=O)C1C` (stereo unspecified), the cell growth worked out at 23.8 ± 48%.

Take `C[N+](C)(C)CC1CCCC1=O` (stereo unspecified): the cell growth stood at 95.5 ± 20%.

Turning to `CCCCCn1cc2c3c(cccc31)C1C=C(C)CN(C)[C@@H]1C2.Cc1ccc(C(=O)OC(C(=O)O)C(OC(=O)c2ccc(C)cc2)C(=O)O)cc1` (stereo unspecified), the cell growth was 78.9 ± 11%.

As to `COc1cc2c(c(OC)c1OC)-c1ccc(OC)c(=O)cc1[C@@H](NC(C)=O)CC2`, the cell growth worked out at 47.9 ± 11%.

The values above are taken from the supplement of paper PMC3484114.
